# Inconclusive results are not listed. Entries that show only a call come without a potency. The source made the active and inactive calls. Calls follow the shape of the dose curve; as a rule, active = well fitted cell-killing curve with a large enough effect in the repeat runs; inconclusive = weak or mixed curves, or effect the other way; inactive = flat fitted curve, though single readings scatter.
# Assay: qHTS assay to identify small molecule antagonists of the estrogen receptor alpha (ER-alpha) signaling pathway using the BG1 cell line in the presence of 0.1 nM 17-beta-estradiol - cell viability counter screen (AID 1259241); also: nearly all actives have a fitted effect of over 40% in size
# Conditions: VM7Luc4E2 (BG1) viability, CellTiter-Fluor protease, 22 h, 0.1 nM estradiol agonist added; series mostly up to 92.4 µM; activity change, negative = cytotoxicity: at the top concentration
# Summary of the method: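 In this screen, hormone-deprived VM7Luc4E2 cells were seeded at 4,000 per well, dosed with compound and 0.1 nM estradiol final, and incubated 22 hr at 37C and 5% CO2; fluorogenic live-cell protease signal reported viability.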
# Potency is read from the fitted curve at half-maximal effect.
SMILES,Potency,"activity change, negative = cytotoxicity"
N#CCCCCC#N,inactive,–
COP(=S)(OC)Oc1ccc(S(=O)(=O)N(C)C)cc1,inactive,–
C[C@]12CC[C@H]3[C@@H](CCC4=CC(=O)CC[C@@H]43)[C@@H]1CC[C@@H]2O,inactive,–
COc1ccc(CO)cc1,inactive,–
CCC(=O)Nc1ccc(Cl)c(Cl)c1,inactive,–
NN=C(N)N,inactive,–
OC(c1ccc(Cl)cc1)(c1cncnc1)c1ccccc1Cl (configuration not stated),–,-0.801% (inactive)
Cl,inactive,–
CC(C)(c1ccccc1)c1ccc(O)c(C(C)(C)c2ccccc2)c1,61.1 µM (active),–
CC(C)(c1ccccc1)c1ccc(O)cc1,inactive,–
COP(=O)(NC(C)=O)SC (configuration not stated),inactive,–
COC(=O)Nc1nc2ccccc2[nH]1,inactive,–
CC(O)CN(CC(C)O)CC(C)O (configuration not stated),inactive,–
CCCCSP(=O)(SCCCC)SCCCC,inactive,–
O=P(OCCCl)(OCCCl)OCCCl,inactive,–
CCOS(=O)(=O)OCC,inactive,–
CC(C)(O)C#N,inactive,–
CS(=O)(=O)NC(=O)c1cc(Oc2ccc(C(F)(F)F)cc2Cl)ccc1[N+](=O)[O-],inactive,–
Nc1ccc([N+](=O)[O-])cc1N,61.1 µM (active),–
Oc1ccc(Cl)cc1Cc1ccccc1,inactive,–
CCC1(c2ccc(N)cc2)CCC(=O)NC1=O (configuration not stated),inactive,–
NC(=O)CN1CCCC1=O,inactive,–
COc1ccc(C=O)cc1OC,inactive,–
O=C(O)c1nn(Cc2ccc(Cl)cc2Cl)c2ccccc12,inactive,–
Brc1ccc(Br)cc1,inactive,–
[CH3][Sn]([Cl])([Cl])[Cl],inactive,–
O=C1C(Cl)=C(Cl)C(=O)c2ccccc21,24.4 µM (active),–
